Test results as given in paper PMC7862700, “An all-to-all approach to the identification of sequence-specific readers for epigenetic DNA modifications on cytosine”.

Experiments:
Test in all cases: DAPPL (digital affinity profiling via proximity ligation, sequencing); 10 mM Tris-HCl pH 7.5, 50 mM NaCl, 1 mM DTT, 4% glycerol, room temperature, 30 min; GST-TFs on glutathione beads, 16-mer random dsDNA library, 0.1% formaldehyde crosslink after washing; high values mean tight binding
FEV = molecular target: T1, FEV (Homo sapiens, UniProt Q99581 1-238); conditions: protein: recombinant; tags: N-terminal GST; dsDNA, one strand shown
T1 sequence: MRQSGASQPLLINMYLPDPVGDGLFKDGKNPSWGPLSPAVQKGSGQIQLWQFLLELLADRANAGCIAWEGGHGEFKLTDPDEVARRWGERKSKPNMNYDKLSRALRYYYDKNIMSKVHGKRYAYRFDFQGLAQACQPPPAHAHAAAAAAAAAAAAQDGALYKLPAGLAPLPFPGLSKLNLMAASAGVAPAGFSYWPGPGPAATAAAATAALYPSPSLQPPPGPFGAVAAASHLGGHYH
In short: (§1)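 Each value of binding signal is a hexamer's read frequency for a factor divided by the same hexamer's frequency in the tag-only sample. Barcoded, bead-captured GST fusions of human transcription factors made in yeast were pooled with that sample and incubated with 200 nmole of a random double-stranded 16-mer DNA library in Tris/NaCl/DTT/glycerol buffer at room temperature for 30 min. Washing, 0.1% formaldehyde crosslinking, proximity ligation, PCR and Illumina NextSeq500 sequencing followed.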

ETV5 = ETV5 (Homo sapiens, UniProt P41161 1-510); conditions: protein: recombinant; tags: N-terminal GST; dsDNA, one strand shown
In short: as §1

HSF1 = HSF1 (Homo sapiens, UniProt Q00613 1-529); conditions: protein: recombinant; tags: N-terminal GST; chain copies: 3; dsDNA, one strand shown
In short: as §1

SPIC = molecular target: T2, SPIC (Homo sapiens, UniProt Q8N5J4 1-248); conditions: protein: recombinant; tags: N-terminal GST; dsDNA, one strand shown
T2 sequence: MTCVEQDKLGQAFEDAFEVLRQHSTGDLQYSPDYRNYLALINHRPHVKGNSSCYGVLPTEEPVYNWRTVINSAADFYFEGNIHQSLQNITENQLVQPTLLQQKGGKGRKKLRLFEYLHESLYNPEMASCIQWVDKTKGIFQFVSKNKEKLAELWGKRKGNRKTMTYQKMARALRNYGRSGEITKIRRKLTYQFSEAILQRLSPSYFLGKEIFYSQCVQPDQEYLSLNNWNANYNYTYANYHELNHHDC
In short: as §1

ELF4 = ELF4 (Homo sapiens, UniProt Q99607 1-663); conditions: protein: recombinant; tags: N-terminal GST; dsDNA, one strand shown
In short: as §1

ELK4 = molecular target: T3, ELK4 (Homo sapiens, UniProt P28324-2 1-405); conditions: protein: recombinant; tags: N-terminal GST; dsDNA, one strand shown
T3 sequence: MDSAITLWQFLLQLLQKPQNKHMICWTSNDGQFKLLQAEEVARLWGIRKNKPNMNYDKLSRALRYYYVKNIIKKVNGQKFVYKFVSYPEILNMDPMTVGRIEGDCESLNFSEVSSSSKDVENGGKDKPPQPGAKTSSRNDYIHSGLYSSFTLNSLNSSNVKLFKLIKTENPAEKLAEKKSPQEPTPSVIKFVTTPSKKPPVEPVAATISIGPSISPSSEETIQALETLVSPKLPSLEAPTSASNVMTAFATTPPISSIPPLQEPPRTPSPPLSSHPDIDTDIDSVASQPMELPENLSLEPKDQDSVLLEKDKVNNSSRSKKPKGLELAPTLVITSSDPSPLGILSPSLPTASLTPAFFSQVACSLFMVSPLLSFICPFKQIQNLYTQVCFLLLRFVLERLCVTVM
In short: as §1

ETV2 = molecular target: T4, ETV2 (Homo sapiens, UniProt O00321 1-342); conditions: protein: recombinant; tags: N-terminal GST; dsDNA, one strand shown
T4 sequence: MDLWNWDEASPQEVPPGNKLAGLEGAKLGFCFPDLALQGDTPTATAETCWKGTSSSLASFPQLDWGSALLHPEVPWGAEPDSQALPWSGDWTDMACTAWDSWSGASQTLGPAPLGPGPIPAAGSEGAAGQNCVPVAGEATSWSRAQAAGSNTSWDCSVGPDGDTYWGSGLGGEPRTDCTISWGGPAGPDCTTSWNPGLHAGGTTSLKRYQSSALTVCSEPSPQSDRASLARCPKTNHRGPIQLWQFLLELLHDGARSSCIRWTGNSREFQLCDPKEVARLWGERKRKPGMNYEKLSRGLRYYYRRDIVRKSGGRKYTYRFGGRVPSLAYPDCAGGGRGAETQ
In short: as §1

ELF3 = molecular target: T5, ELF3 (Homo sapiens, UniProt P78545 1-371); conditions: protein: recombinant; tags: N-terminal GST; dsDNA, one strand shown
T5 sequence: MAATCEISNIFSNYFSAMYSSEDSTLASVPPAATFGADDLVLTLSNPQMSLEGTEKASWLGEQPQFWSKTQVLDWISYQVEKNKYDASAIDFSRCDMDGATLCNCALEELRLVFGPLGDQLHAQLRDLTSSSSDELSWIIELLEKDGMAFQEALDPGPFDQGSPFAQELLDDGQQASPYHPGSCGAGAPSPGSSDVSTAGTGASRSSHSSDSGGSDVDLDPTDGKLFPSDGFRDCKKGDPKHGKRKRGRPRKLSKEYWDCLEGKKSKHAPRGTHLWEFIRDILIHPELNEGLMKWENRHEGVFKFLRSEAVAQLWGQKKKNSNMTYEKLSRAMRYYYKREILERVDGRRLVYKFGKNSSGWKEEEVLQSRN
In short: as §1

CRX = CRX (Homo sapiens, UniProt O43186 1-299); conditions: protein: recombinant; tags: N-terminal GST; dsDNA, one strand shown
In short: as §1

ETV1 = ETV1 (Homo sapiens, UniProt P50549 1-477); conditions: protein: recombinant; tags: N-terminal GST; dsDNA, one strand shown
In short: as §1

ERF = molecular target: T6, ERF (Homo sapiens, UniProt P50548 1-548); conditions: protein: recombinant; tags: N-terminal GST; dsDNA, one strand shown
T6 sequence: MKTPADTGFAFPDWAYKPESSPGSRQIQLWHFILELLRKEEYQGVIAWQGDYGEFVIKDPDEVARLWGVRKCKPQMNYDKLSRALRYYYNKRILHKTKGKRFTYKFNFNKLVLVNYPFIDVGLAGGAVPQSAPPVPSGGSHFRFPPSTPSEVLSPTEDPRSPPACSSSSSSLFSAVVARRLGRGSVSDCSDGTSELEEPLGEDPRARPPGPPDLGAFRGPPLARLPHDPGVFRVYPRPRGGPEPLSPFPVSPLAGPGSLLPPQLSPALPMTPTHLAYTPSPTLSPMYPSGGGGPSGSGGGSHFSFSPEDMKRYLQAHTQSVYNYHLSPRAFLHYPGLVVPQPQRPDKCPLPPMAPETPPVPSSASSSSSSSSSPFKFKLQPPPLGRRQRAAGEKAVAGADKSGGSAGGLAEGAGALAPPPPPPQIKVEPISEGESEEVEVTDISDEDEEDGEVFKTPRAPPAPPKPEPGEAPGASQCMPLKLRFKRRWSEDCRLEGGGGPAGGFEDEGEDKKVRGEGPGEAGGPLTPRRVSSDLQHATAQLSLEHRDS
In short: as §1

ETV3L = molecular target: T7, ETV3L (Homo sapiens, UniProt Q6ZN32 1-361); conditions: protein: recombinant; tags: N-terminal GST; dsDNA, one strand shown
T7 sequence: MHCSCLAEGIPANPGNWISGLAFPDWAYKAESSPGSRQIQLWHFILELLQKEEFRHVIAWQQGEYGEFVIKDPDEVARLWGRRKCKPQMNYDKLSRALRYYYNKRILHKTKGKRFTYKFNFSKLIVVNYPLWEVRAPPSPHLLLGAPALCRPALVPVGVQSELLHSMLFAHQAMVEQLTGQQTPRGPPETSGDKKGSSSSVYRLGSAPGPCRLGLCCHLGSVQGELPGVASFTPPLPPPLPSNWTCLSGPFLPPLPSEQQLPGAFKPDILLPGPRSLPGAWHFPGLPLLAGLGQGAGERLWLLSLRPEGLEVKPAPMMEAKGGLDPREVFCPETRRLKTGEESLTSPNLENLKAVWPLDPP
In short: as §1

ETS2 = molecular target: T8, ETS2 (Homo sapiens, UniProt P15036 1-469); conditions: protein: recombinant; tags: N-terminal GST; dsDNA, one strand shown
T8 sequence: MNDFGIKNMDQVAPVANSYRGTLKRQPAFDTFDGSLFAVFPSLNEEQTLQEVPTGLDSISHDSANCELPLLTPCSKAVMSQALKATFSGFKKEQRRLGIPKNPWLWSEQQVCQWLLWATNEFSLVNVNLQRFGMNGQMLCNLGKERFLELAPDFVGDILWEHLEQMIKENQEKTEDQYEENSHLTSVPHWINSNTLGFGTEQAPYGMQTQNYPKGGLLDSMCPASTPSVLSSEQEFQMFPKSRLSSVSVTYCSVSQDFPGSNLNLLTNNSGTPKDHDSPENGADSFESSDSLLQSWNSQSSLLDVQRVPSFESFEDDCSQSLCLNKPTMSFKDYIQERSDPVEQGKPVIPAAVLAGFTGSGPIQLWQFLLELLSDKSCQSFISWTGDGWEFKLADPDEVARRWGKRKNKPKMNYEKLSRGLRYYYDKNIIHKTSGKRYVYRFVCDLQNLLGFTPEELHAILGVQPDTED
In short: as §1

SPDEF = molecular target: T9, SPDEF (Homo sapiens, UniProt O95238 1-335); conditions: protein: recombinant; tags: N-terminal GST; dsDNA, one strand shown
T9 sequence: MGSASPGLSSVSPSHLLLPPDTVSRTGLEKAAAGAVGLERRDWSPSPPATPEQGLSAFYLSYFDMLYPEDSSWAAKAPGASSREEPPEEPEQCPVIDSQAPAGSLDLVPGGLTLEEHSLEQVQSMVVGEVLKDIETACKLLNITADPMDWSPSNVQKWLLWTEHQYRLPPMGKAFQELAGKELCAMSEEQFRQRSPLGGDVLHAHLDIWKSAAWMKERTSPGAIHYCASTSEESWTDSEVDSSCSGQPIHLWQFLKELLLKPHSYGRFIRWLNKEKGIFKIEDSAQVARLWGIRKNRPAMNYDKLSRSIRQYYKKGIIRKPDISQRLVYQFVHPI
In short: as §1

ETV7 = molecular target: T10, ETV7 (Homo sapiens, UniProt Q9Y603 1-341); conditions: protein: recombinant; tags: N-terminal GST; dsDNA, one strand shown
T10 sequence: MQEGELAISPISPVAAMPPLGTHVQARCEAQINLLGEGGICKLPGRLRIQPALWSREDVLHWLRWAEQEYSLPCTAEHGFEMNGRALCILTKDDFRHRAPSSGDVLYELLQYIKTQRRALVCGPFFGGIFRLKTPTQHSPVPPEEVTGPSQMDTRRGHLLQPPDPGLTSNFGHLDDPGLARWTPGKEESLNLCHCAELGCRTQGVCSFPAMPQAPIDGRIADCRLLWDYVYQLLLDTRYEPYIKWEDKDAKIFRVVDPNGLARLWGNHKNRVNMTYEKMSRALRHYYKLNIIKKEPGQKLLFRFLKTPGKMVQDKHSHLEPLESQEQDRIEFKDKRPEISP
In short: as §1

ELF5 = molecular target: T11, ELF5 (Homo sapiens, UniProt Q9UKW6-2 1-255); conditions: protein: recombinant; tags: N-terminal GST; dsDNA, one strand shown
T11 sequence: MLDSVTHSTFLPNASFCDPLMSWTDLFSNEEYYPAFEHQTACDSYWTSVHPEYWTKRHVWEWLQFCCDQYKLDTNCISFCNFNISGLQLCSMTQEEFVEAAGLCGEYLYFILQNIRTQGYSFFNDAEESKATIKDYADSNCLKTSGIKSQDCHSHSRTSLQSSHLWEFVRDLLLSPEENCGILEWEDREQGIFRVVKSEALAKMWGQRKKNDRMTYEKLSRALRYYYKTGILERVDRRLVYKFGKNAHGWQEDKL
In short: as §1

ETV3 = molecular target: T12, ETV3 (Homo sapiens, UniProt P41162-2 1-143); conditions: protein: recombinant; tags: N-terminal GST; dsDNA, one strand shown
T12 sequence: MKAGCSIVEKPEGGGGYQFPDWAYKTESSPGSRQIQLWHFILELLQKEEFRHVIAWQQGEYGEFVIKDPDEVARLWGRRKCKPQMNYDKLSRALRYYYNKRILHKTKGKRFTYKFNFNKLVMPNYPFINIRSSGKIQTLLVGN
In short: as §1

ETV6 = ETV6 (Homo sapiens, UniProt P41212 1-452); conditions: protein: recombinant; tags: N-terminal GST; dsDNA, one strand shown
In short: as §1

Chain of ETV5 (P41161 whole entry): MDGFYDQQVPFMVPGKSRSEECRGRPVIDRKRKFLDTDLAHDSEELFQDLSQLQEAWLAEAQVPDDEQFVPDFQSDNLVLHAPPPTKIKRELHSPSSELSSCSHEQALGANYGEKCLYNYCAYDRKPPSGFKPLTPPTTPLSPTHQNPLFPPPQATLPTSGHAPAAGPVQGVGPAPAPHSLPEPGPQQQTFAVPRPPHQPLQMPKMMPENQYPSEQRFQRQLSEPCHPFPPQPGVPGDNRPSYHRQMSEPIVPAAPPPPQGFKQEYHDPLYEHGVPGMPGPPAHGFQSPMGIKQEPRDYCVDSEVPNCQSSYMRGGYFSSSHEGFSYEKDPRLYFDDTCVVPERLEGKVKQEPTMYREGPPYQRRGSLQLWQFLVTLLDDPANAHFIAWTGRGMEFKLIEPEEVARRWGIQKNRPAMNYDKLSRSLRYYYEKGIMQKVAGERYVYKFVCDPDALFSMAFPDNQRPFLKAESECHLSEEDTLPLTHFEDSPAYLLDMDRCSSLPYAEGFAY
Chain of ETV1 (P50549 whole entry): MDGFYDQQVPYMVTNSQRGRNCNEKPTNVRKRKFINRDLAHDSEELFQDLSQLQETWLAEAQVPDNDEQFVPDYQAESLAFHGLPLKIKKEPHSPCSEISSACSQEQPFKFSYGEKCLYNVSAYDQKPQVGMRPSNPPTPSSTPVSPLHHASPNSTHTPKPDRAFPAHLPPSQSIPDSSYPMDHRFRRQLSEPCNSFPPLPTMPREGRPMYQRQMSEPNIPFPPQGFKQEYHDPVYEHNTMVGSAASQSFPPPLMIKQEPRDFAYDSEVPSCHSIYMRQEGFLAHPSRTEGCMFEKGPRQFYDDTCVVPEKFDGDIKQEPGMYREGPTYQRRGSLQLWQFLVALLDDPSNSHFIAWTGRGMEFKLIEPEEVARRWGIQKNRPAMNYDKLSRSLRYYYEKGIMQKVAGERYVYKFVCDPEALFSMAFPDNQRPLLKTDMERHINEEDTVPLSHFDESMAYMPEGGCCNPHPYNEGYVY
Chain of CRX (O43186 whole entry): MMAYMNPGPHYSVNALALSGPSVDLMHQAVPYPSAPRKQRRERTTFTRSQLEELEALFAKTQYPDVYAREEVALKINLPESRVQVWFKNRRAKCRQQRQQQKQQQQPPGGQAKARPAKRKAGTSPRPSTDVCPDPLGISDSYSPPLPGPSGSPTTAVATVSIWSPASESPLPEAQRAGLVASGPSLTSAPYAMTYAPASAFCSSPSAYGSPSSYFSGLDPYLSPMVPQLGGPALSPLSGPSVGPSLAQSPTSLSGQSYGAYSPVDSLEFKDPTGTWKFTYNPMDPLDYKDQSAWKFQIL
Chain of ELF4 (Q99607 whole entry): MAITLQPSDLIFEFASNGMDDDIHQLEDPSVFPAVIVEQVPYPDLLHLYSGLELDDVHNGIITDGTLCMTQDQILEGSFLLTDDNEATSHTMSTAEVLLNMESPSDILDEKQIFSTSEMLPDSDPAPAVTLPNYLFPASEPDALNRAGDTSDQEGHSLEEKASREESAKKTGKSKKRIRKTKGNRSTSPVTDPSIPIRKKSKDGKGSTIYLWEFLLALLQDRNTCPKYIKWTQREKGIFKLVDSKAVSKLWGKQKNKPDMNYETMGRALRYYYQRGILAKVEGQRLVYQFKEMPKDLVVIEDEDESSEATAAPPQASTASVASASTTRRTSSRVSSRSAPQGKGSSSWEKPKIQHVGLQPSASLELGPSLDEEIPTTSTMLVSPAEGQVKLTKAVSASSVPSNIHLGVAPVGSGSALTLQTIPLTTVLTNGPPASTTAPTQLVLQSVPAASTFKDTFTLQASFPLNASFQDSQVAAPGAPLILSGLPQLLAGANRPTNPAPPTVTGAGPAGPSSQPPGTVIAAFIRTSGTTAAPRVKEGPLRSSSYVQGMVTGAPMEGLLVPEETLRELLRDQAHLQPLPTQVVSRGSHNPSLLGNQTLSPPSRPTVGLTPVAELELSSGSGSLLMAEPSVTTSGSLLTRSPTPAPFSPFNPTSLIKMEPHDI
Chain of ETV6 (P41212 whole entry): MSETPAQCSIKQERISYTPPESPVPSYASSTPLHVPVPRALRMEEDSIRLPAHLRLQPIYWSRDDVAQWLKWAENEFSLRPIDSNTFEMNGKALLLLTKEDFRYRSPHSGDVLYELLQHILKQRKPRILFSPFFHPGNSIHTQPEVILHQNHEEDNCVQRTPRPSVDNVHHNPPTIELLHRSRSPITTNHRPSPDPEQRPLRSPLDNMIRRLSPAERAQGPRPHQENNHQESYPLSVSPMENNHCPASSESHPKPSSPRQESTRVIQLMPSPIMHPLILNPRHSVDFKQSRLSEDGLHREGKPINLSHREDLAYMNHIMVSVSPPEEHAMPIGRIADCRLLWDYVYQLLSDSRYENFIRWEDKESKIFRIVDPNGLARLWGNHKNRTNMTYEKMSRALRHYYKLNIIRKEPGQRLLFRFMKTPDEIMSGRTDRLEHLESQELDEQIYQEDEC
Chain of HSF1 (Q00613 whole entry): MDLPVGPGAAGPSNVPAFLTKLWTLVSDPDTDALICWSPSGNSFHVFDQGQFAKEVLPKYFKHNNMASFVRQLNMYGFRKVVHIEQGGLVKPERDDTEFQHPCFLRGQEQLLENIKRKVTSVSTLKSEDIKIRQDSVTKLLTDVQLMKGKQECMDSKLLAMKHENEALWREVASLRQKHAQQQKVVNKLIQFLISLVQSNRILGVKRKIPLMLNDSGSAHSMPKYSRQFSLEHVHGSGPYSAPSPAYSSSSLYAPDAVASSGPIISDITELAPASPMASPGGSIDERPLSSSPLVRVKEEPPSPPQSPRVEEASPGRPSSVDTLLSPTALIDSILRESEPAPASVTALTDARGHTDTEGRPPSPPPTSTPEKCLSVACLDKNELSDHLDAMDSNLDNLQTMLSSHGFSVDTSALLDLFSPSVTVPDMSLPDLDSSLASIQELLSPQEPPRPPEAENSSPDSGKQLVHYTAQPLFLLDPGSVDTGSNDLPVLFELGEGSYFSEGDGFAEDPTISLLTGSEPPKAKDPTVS

Sequence	binding signal (FEV)	binding signal (ETV5)	binding signal (HSF1)	binding signal (SPIC)	binding signal (ELF4)	binding signal (ELK4)	binding signal (ETV2)	binding signal (ELF3)	binding signal (CRX)	binding signal (ETV1)	binding signal (ERF)	binding signal (ETV3L)	binding signal (ETS2)	binding signal (SPDEF)	binding signal (ETV7)	binding signal (ELF5)	binding signal (ETV3)	binding signal (ETV6)
AATGTT	1.47 fold enrichment (6-mer frequency, TF over GST control)	1.61 fold enrichment (6-mer frequency, TF over GST control)	2.33 fold enrichment (6-mer frequency, TF over GST control)	1.68 fold enrichment (6-mer frequency, TF over GST control)	1.57 fold enrichment (6-mer frequency, TF over GST control)	1.46 fold enrichment (6-mer frequency, TF over GST control)	1.43 fold enrichment (6-mer frequency, TF over GST control)	1.51 fold enrichment (6-mer frequency, TF over GST control)	1.59 fold enrichment (6-mer frequency, TF over GST control)	1.66 fold enrichment (6-mer frequency, TF over GST control)	1.61 fold enrichment (6-mer frequency, TF over GST control)	1.56 fold enrichment (6-mer frequency, TF over GST control)	1.56 fold enrichment (6-mer frequency, TF over GST control)	1.44 fold enrichment (6-mer frequency, TF over GST control)	1.68 fold enrichment (6-mer frequency, TF over GST control)	1.62 fold enrichment (6-mer frequency, TF over GST control)	1.61 fold enrichment (6-mer frequency, TF over GST control)	1.63 fold enrichment (6-mer frequency, TF over GST control)
AACTCA	1.26 fold enrichment (6-mer frequency, TF over GST control)	1.25 fold enrichment (6-mer frequency, TF over GST control)	1.14 fold enrichment (6-mer frequency, TF over GST control)	1.2 fold enrichment (6-mer frequency, TF over GST control)	1.27 fold enrichment (6-mer frequency, TF over GST control)	1.21 fold enrichment (6-mer frequency, TF over GST control)	1.22 fold enrichment (6-mer frequency, TF over GST control)	1.15 fold enrichment (6-mer frequency, TF over GST control)	1.12 fold enrichment (6-mer frequency, TF over GST control)	1.24 fold enrichment (6-mer frequency, TF over GST control)	1.18 fold enrichment (6-mer frequency, TF over GST control)	1.18 fold enrichment (6-mer frequency, TF over GST control)	1.28 fold enrichment (6-mer frequency, TF over GST control)	1.22 fold enrichment (6-mer frequency, TF over GST control)	1.2 fold enrichment (6-mer frequency, TF over GST control)	1.22 fold enrichment (6-mer frequency, TF over GST control)	1.26 fold enrichment (6-mer frequency, TF over GST control)	1.34 fold enrichment (6-mer frequency, TF over GST control)
